Values joined by “and” are separate entries in the source; they are usually repeats but may differ in a detail not shown here. Equal values may be shown once. Compounds without any hit were thinned out: in the full panel of roughly 83,000, 20% have a hit.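 A percent growth of 40 corresponds to 60% growth inhibition; 0 means no net growth; -100 means all cells died. Active threshold: below 10.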 Active and inactive are the calls of the source.

The experiment deals with UACC-62 melanoma. Kind of experiment: NCI-60 one-dose screen, 48 h (100 = growth as untreated, 0 = no growth, -100 = all killed). Conditions: 10 µM unless noted.
As to `COc1cc(CC2c3cc(OC)c(OC)cc3CCN2C)c(Oc2cc3c(cc2OC)-c2c(O)c(OC)cc4c2C(C3)N(C)CC4)cc1OC` (configuration not stated), the growth was -60.3% [100 µM] (active) and -87.2% [100 µM] (active). Next, `CCCCOC(=O)C1CN2C(=NC1(C(F)(F)F)C(F)(F)F)Sc1ccccc12` (configuration not stated): 4.45% [100 µM] (active) and 54.9% [100 µM] (inactive). With `O=C(O)c1cnccc1-c1cc(=O)[nH]n1-c1ccccc1`, the growth was 17.3% [100 µM] (inactive) and 7.35% [100 µM] (active). In the case of `CC(=O)OC(C)c1cc2c(s1)C(=O)c1ccsc1C2=O` (configuration not stated), the growth was -64.5% [100 µM] (active) and -100% [100 µM] (active). Then `N#Cc1c(SCc2ccccc2)nc(-c2ccccc2)[nH]c1=S`, with -44.7% [100 µM] (active) and 1.92% [100 µM] (active). Next, `CC(O)c1cc2c(s1)C(=O)c1c(C(C)O)csc1C2=O` (configuration not stated): -61.9% [100 µM] (active) and -94.6% [100 µM] (active). Next, `CC(=O)Oc1ccc2ccc(=O)oc2c1OC(C)=O`: 24.4% [100 µM] (inactive) and -66.3% [100 µM] (active); `N#Cc1sc2nc(/C=C3/C=CC=CC3=O)c(O)n2c1N`: 18.5% [100 µM] (inactive) and 7.16% [100 µM] (active).

Take `CC1OC(OC2C(O[C@H]3CC[C@@]4(C)C(=CC[C@H]5[C@@H]6C[C@@H]7O[C@]8(CC[C@H](C)CN8)[C@@H](C)[C@@H]7[C@@]6(C)CC[C@@H]54)C3)OC(CO)C(O)C2OC2OC(CO)C(O)C(O)C2O)C(O)C(O)C1O` (some centres not stated): the growth is 96.6% [100 µM] (inactive) and -100% [100 µM] (active). As for `CC(C)(C)c1cc(C2COC(=O)COCC(=O)OCCOCCOCCO2)cc(C(C)(C)C)c1O` (configuration not stated), the growth was -51.5% [100 µM] (active) and -100% [100 µM] (active). Turning to `CC(=O)c1cc2c(s1)C(=O)c1scc(C(C)=O)c1C2=O`, the growth is -37.8% [100 µM] (active) and -81.8% [100 µM] (active).

In the case of `CC#CC#C/C=C1\C=CC2(OC=CC2OC(C)=O)O1` (configuration not stated), the growth was -87% [100 µM] (active) and -100% [100 µM] (active).

The record behind these values is PubChem BioAssay (NCI).
